Structures are written as SMILES. Out of some 330,000 compounds screened, about 930 (0.28%) were called active.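 The calls were made as follows: active = inhibition of at least 40% at 20 µM, with no more than 30% in the related APOBEC3A deaminase screen; inactive = the rest.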 Shown is part of a subset that was picked to be rich in actives.

Our source for the inhibition values is PubChem BioAssay AID493012 (Sanford-Burnham Center for Chemical Genomics, 2011).

In the assay the target is DNA dC->dU-editing enzyme APOBEC-3G (Homo sapiens) (UniProt Q9HC16). The assay can be described thus: inhibition of human A3G ssDNA deamination – biochemical, fluorescence, single-stranded DNA substrate, uHTS, primary screen (AID 493012).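 Also: plate controls were DMSO wells with A3G for no effect and wells lacking A3G enzyme for full effect.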 Particulars: recombinant A3G, ssDNA deamination FAM/TAMRA fluorescence; at 20 µM; hits give high values.
DNA dC->dU-editing enzyme APOBEC-3G (Homo sapiens), sequence (Q9HC16 whole entry, looked up): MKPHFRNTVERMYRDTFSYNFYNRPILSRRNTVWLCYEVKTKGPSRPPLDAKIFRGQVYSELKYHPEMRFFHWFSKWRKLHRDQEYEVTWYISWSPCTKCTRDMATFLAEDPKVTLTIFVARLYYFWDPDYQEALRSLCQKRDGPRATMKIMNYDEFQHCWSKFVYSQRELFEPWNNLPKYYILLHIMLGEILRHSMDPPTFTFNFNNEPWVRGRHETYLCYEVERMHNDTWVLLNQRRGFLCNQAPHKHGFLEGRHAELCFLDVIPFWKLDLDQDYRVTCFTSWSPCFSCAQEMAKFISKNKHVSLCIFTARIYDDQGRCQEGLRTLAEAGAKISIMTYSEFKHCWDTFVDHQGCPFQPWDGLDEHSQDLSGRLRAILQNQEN
Broadly, the inhibition is the relative decrease from the control value, in per cent. Regarding `CC1(C)C[C@H]2C3=CCC4[C@@]5(C)CC[C@H](O)[C@](C)(CO)C5CC[C@@]4(C)[C@]3(C)C[C@@H](O)[C@@]2(CO)[C@@H](O)[C@@H]1O` (stereo partly drawn), the inhibition was -1.86% (inactive).
As for `CCC(C)(C)NC(=O)C1c2ccccc2Oc2ccccc21`, the inhibition was -0.78% (inactive).
For `CCOc1ccc(C(=O)Nc2ccc(S(=O)(=O)Nc3cc(C)on3)cc2)cc1` the value was -9.24% (inactive); for `Cc1ccc(S(=O)(=O)N(C)CC(=O)NCCc2c[nH]c3ccccc23)cc1`, 49.6% (active).
Under `CCOc1ccc(-c2cn(S(=O)(=O)c3cccc4nsnc34)nc2N)cc1` stands 0.75% (inactive).
For `S=c1[nH]cc(-c2ccc(Cl)cc2)n1-c1ccccc1` the value was -4.18% (inactive).
As for `Cc1nc2scc(-c3cccs3)c2c(=O)n1N`, the inhibition was 42.5% (active).
As for `CC(C)NC(=O)NNc1c(Cl)cncc1Cl`, the inhibition was -7.21% (inactive).
As to `CCCn1c(NC(=O)C23CC4CC(CC(O)(C4)C2)C3)nc2ccccc21`, the inhibition was -2.56% (inactive).
For `CCOC(=O)C1=C(c2ccccc2)NC(=O)NC1c1cc(OCC)c(O)c([N+](=O)[O-])c1` (stereo not drawn), the inhibition was -2.96% (inactive).
With `CCc1cccc(NC(=O)C2CCCN(S(=O)(=O)c3ccc4[nH]c(=O)ccc4c3)C2)c1` (stereo not drawn), the inhibition is -3.15% (inactive).
Under `CC(=O)Nc1ccc(S(=O)(=O)NCCC(=O)N2CCN(c3ccccc3Cl)CC2)cc1` stands -2.43% (inactive); under `CC(C)NC(=O)NC(=O)COC(=O)c1ccc(NC(=O)CC#N)cc1`, -1.25% (inactive).
On to `CC(CN1CCCCC1)OC(=O)c1ccccc1Cl` (stereo not drawn), for which the inhibition was -6.81% (inactive).
For `O=C(C1CC(=O)N(C2CCCCC2)C1)N1CCN(c2ccccc2)CC1` (stereo not drawn) the value was -5.67% (inactive).
As to `COCCn1c(CN2CCC(Cc3ccccc3)CC2)nc2c1c(=O)n(C)c(=O)n2C`, the inhibition was -4.86% (inactive).
With `CNC(=O)c1sc(Nc2ccc(OCc3ccccc3)cc2)nc1C`, the inhibition is -1.98% (inactive).
Regarding `S=c1[nH]nc(-c2ccncc2)n1/N=C/c1ccccc1Cl`, the inhibition is 73.5% (active).
For the compound `Cn1cccc1C(=O)NC(=O)COC(=O)Cc1coc2ccc3ccccc3c12`, the inhibition is -8.11% (inactive).
As to `Fc1ccccc1/C=N/n1c(-c2cccnc2)n[nH]c1=S`, the inhibition was 47.1% (active).
Turning to `COC(=O)c1cccc(N2C(=O)C3C4C=CC(CC4)C3C2=O)c1` (stereo not drawn), the inhibition is -6.25% (inactive).
For `CCn1c(CSCc2c(Cl)cccc2Cl)n[nH]c1=S`, the inhibition is 11.9% (inactive).
In the case of `CCOC(=O)C(C)Sc1nnc(CSc2nc3nc(C)cc(C)n3n2)o1` (stereo not drawn), the inhibition was -3.96% (inactive).
Take `COC(=O)c1cccc(NC(=O)c2cccc(N3C(=O)CCC3=O)c2)c1`: the inhibition was -9.31% (inactive).
For `Cc1cccc(NC(=O)c2ccc(S(=O)(=O)N(C)CC3CCCO3)cc2)c1C` (stereo not drawn) the value was 1.74% (inactive).
For `COc1cccc(NC(=O)c2nn(C34CC5CC(CC(C5)C3)C4)cc2[N+](=O)[O-])c1` the value was 0.433% (inactive).
Take `Cc1cccc(-n2c(N)c(C(=O)N3CCN(C)CC3)sc2=S)c1`: the inhibition was 62.1% (active).
Turning to `Cc1ccc(C)c(N2CCN(C(=O)CCc3nc(-c4cccc(C(F)(F)F)c4)no3)CC2)c1`, the inhibition was 2.36% (inactive).
Take `CCOC(=O)C1=C(C)Nc2sc(C(=O)c3ccc(Br)cc3)c(N)c2C1c1ccc(C(=O)OC)cc1` (stereo not drawn): the inhibition is -6.26% (inactive).
Turning to `Cc1nc([N+](=O)[O-])nn1C12CC3CC(CC(Br)(C3)C1)C2`, the inhibition is 59.1% (active).
For `N#CCC(=O)Nc1ccc(C(=O)OCC(=O)Nc2sc3c(c2C#N)CCCC3)cc1`, the inhibition was -9.04% (inactive).
Under `O=C(COC(=O)c1ncc(Cl)c(Cl)c1Cl)NC1CCS(=O)(=O)C1` (stereo not drawn) stands -7.97% (inactive).
In the case of `CCCN1C2CCCC1CC(NC(=O)NC13CC4CC(CC(C4)C1)C3)C2` (stereo not drawn), the inhibition was -7.31% (inactive).
